In ChEMBL document CHEMBL3988442, “University of Dundee, Small-Polar-MMV Screening Library” (2021):
For some of these results: Results with a measured potency or affinity are listed apart.

Tests used:
Parameters in all cases: scale not given: direction of the effect not stated beside the values
[1] = target: Protein translocase subunit SecA (Escherichia coli (strain K12)) (UniProt P10408); assay: Assay to Identify E. coli SecA ATPase Inhibitors; format: functional; conditions: 30 µM
[2] = target: T1, Ubiquitin-activating enzyme e1, putative (Leishmania donovani (strain BPK282A1)) (UniProt E9BSI1); assay: Leishmania donovani Ubiquitin Activating Enzyme (LdE1); format: functional; conditions: 30 µM
T1 sequence (whole entry): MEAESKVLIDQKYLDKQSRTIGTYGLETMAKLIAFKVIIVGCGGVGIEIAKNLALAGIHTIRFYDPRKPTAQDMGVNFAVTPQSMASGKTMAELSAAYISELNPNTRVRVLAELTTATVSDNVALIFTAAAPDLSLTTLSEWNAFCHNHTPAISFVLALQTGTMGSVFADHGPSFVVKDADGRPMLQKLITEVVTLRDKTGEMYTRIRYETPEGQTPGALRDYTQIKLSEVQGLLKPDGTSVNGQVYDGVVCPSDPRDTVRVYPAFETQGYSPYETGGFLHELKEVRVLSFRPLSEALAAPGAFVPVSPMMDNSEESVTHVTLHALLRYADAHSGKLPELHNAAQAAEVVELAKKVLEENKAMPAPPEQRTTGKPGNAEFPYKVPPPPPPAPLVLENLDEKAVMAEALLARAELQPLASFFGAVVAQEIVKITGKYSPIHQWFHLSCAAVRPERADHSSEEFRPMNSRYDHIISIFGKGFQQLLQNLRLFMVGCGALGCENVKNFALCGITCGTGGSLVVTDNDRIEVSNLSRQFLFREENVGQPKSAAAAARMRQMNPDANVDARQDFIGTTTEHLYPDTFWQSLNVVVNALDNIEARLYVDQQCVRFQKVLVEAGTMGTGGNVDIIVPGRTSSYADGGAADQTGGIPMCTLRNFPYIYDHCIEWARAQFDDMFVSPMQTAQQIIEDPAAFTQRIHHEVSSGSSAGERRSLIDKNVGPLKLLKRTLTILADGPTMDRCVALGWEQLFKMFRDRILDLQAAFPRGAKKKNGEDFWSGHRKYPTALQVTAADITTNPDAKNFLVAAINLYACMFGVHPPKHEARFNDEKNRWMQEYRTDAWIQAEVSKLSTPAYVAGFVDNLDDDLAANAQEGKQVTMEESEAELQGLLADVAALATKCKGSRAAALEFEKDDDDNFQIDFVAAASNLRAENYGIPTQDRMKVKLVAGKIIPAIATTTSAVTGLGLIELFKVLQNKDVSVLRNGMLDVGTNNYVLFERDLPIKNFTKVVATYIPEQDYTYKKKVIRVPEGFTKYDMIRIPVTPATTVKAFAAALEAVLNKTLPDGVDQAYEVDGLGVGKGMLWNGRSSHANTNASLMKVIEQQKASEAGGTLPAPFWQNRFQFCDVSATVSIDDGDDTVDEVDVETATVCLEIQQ

[3] = target: AMP-activated protein kinase, AMPK (Homo sapiens) (UniProt P54646+O43741+P54619+Q9UGJ0+Q9Y478+Q13131+Q9UGI9); assay: AMP-dependent Kinase enzyme assay. An in vitro enzyme assay that detects ADP turnover that is directly proportional to AMPK activity. This uses naive AMPK that is activated during the assay with MK-8722; format: functional; conditions: 30 µM
[4] = target: Sialic acid-binding Ig-like lectin 9 (Homo sapiens) (UniProt Q9Y336); assay: Hs-Siglec9 ALPHAscreen SOP 20170721; conditions: 10 µM
Trypanosoma cruzi = assay: Trypanosoma cruzi phosphomannomutase and mannose-1-phosphate guanylyltransferase assay; format: functional; conditions: 10 µM
[5] = target: T2, Arginase-2, mitochondrial (Homo sapiens) (UniProt P78540); assay: in vitro enzyme assay to detect the production of urea directly proportional to the activity of Arginase II; format: functional; conditions: 33.3 µM; further: in the data most compounds retested in dose-response had high values
T2 sequence (whole entry): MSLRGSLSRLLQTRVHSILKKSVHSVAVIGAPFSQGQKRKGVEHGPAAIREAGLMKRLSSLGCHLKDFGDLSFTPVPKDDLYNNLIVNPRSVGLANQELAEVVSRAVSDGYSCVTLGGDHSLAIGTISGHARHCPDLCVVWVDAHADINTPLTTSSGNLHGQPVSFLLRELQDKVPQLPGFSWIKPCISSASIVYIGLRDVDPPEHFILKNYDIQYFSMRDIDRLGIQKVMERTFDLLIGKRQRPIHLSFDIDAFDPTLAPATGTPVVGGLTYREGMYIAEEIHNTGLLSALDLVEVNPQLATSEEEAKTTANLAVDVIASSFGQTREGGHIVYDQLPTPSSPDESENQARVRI

[6] = target: T3, Proteasome subunit beta (Trypanosoma cruzi) (UniProt O96673); assay: Trypanosoma cruzi proteasome chymotrypsin-like activity (TcProtChymo) assay.; further: in the data most compounds retested in dose-response had high values; format: functional; conditions: 9.37 µM
T3 sequence (whole entry): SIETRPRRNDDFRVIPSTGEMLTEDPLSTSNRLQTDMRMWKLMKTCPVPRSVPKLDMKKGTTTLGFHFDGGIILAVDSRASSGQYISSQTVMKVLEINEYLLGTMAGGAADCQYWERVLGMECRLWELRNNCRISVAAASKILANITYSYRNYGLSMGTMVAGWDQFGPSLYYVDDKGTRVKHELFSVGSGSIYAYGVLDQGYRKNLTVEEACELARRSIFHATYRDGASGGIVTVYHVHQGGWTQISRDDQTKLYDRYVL

Homo sapiens = species on record: Homo sapiens; assay: To identify inhibition of the IFN signalling (Jak-Stat) pathway via expression of an eGFP reporter gene under the control of an IFN-stimulated response element (ISRE) containing MxA promoter.; format: functional; conditions: 30 µM
[7] = target: T4, Tyrosyl-tRNA synthetase, putative (Trypanosoma cruzi (strain CL Brener)) (UniProt Q4DSP6); assay: Trypanosoma cruzi tyrosyl tRNA synthetase (TcYRS) _High Tyrosine SOP; format: functional; conditions: 30 µM; further: in the data most compounds retested in dose-response had high values
T4 sequence (whole entry): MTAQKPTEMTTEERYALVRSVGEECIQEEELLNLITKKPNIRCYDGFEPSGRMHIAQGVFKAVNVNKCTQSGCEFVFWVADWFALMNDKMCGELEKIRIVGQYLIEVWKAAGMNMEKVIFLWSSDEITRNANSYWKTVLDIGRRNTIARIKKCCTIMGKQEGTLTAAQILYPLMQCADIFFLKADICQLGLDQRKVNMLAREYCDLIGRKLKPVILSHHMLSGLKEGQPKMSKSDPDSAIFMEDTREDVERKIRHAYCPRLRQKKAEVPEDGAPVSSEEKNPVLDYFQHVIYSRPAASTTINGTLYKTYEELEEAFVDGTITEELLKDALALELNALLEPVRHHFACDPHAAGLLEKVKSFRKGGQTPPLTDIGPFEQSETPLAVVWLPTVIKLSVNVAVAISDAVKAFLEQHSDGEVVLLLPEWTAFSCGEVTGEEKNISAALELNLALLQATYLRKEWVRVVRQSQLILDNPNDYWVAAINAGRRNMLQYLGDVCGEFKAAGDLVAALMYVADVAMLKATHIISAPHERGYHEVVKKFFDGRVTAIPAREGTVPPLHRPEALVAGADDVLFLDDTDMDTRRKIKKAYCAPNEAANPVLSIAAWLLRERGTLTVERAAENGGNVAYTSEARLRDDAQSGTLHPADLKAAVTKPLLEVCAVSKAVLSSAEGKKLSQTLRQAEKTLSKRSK

[8] = target: T4, Tyrosyl-tRNA synthetase, putative (Trypanosoma cruzi (strain CL Brener)); assay: Trypanosoma cruzi tyrosyl tRNA synthetase (TcYRS) SOP; format: functional; conditions: 30 µM
[9] = target: Chromo domain-containing protein 1 (Saccharomyces cerevisiae (strain ATCC 204508 / S288c) (Baker's yeast)) (UniProt P32657); assay: ScCHD-1 Enzyme Inhibition Assay; format: functional; conditions: 30 µM; further: in the data most compounds retested in dose-response had high values
Chromo domain-containing protein 1 (Saccharomyces cerevisiae (strain ATCC 204508 / S288c) (Baker's yeast)), sequence (P32657 whole entry, the tested form may be a part): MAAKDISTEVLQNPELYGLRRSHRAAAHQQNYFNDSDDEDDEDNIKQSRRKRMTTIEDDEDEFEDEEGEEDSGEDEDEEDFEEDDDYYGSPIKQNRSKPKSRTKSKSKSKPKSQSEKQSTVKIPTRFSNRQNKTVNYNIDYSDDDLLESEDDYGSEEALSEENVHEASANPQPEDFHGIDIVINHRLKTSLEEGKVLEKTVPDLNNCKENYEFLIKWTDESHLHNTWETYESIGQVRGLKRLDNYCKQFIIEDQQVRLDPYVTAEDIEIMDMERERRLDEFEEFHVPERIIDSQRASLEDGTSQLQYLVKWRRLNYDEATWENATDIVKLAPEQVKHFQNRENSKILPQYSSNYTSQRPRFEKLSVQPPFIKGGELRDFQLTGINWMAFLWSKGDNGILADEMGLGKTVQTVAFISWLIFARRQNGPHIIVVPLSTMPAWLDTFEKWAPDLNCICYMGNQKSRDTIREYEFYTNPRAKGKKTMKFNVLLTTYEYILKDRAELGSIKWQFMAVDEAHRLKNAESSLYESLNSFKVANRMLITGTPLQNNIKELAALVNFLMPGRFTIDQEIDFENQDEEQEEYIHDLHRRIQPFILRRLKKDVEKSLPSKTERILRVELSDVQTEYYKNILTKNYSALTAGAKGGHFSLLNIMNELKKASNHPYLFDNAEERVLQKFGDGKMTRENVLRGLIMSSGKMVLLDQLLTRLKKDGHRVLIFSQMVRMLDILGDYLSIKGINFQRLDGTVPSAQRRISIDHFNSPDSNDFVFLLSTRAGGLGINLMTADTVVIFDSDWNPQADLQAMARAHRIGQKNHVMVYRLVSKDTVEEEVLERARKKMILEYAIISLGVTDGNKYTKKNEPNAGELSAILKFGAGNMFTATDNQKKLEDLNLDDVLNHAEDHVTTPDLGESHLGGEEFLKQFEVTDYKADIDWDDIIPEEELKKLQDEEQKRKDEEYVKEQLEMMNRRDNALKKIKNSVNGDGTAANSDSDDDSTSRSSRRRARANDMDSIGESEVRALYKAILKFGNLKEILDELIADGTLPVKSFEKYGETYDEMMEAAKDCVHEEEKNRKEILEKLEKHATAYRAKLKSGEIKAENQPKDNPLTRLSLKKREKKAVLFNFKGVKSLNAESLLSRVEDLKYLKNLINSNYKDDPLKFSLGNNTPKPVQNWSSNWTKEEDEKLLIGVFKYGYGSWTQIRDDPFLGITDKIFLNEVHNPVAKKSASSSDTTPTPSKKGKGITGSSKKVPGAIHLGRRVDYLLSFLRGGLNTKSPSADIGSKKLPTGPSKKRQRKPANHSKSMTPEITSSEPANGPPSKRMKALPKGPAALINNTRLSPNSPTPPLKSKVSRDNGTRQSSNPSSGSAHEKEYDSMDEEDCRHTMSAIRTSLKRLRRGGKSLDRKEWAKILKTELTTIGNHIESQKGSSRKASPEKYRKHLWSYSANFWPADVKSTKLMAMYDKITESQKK

Sialic acid-binding Ig-like lectin 9 (Homo sapiens), sequence (Q9Y336 whole entry): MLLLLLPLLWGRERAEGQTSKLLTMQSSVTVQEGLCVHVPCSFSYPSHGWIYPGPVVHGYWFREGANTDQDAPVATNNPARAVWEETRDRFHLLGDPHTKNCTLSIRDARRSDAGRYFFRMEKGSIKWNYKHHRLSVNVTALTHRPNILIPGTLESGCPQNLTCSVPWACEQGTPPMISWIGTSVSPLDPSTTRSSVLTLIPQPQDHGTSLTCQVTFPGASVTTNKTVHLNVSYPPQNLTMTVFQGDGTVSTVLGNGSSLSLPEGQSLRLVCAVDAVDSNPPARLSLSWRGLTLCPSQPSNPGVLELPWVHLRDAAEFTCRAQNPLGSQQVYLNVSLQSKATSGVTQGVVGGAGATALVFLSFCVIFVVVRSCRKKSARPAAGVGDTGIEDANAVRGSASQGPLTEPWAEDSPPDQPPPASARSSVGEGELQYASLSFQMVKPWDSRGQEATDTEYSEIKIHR
Protein translocase subunit SecA (Escherichia coli (strain K12)), sequence (P10408 whole entry): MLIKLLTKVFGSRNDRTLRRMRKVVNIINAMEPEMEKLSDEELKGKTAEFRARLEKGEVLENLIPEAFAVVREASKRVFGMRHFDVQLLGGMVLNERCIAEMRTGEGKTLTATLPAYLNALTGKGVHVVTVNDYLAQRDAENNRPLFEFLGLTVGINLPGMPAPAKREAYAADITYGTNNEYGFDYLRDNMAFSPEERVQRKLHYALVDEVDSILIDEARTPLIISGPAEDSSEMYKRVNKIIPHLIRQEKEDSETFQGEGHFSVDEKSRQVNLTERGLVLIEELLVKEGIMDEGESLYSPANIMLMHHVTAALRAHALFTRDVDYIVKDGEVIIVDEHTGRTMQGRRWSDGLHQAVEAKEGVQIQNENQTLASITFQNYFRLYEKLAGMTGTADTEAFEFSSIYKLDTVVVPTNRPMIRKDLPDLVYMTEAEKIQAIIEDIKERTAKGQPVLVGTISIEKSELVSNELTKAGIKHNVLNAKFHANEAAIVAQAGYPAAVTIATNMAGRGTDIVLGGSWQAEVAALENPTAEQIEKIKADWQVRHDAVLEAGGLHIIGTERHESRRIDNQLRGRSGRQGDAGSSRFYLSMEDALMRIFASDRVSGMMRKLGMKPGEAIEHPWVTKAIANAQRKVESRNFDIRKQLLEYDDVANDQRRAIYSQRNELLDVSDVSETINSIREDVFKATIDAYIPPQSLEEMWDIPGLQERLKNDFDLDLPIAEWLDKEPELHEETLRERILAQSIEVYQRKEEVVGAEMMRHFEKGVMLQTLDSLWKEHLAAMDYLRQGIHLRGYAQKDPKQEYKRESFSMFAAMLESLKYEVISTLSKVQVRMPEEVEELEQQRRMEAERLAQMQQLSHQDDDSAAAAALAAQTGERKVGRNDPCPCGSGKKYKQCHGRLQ

Structure (SMILES) | Percent Effect [1] [%] | Percent Effect [2] [%] | Percent Effect [3] [%] | Percent Effect [4] [%] | Percent Effect (Trypanosoma cruzi) [%] | Percent Effect [5] [%] | Percent Effect [6] [%] | Percent Effect (Homo sapiens) [%] | Percent Effect [7] [%] | Percent Effect [8] [%] | Percent Effect [9] [%]
Cc1cnn(CC(C)NCc2ccc(OCc3ccncc3)cc2)c1 (stereo not given) | -5.11 | -1.27 | 4.3 | -6.57 | -6.67 | -3.66 | 9.95 | 24.2 | 5.21 | 5.06 | -25.8
CC(C)[C@H](NC(=O)NC1CCS(=O)(=O)C1)C(=O)Nc1cccnc1 (stereo not given in full) | 1.55 | 9.33 | -0.824 | -4.96 | -3.34 | -8.28 | 13.1 | 17.4 | 3.17 | 12.8 | -7.36
CCN1CCCn2c(nc(CNC(=O)c3ccsc3)cc2=O)C1 | -4.67 | 13.5 | 7.54 | 3.9 | -0.0978 | 9.24 | 13.1 | -1.85 | 3.24 | 17.9 | -0.449
CS(=O)(=O)NCCCN1CCCC1c1ccccc1 (stereo not given) | -4.36 | 5.06 | -1.23 | 6.79 | 1.42 | 3.04 | 3.03 | -31.1 | 7.39 | 13.9 | -5.84
CC1c2ncc(Cn3cncn3)n2CCN1C1CCOCC1 (stereo not given) | -4.22 | -2.67 | -5.46 | -3.4 | -4.83 | -54.3 | 9.91 | 2.92 | 2.08 | -12.5 | -5.31
CCN(CC)c1ccc(C(=O)N(C)Cc2c(C)noc2C)cn1 | -4.04 | 10.5 | -4.84 | -2.69 | -7 | 10.1 | -5.84 | 10.8 | 3.45 | 11.1 | -1.15
CCC(=O)N1CCC(c2nnc(Cn3cccn3)n2C2CC2)CC1 | -5.96 | 18.1 | -4.09 | 12.6 | 2.23 | -0.442 | 8.07 | -1.41 | 4.21 | 12.8 | -0.227
CN1CC2(COCCN(C(=O)c3ccco3)C2)OCC1=O (stereo not given) | -5.81 | 2.67 | -0.919 | -3.45 | -5.99 | -55.4 | 0.513 | -7.28 | -3.12 | -2.5 | -2.77
CN(C)C(=O)COCc1cncc2c1CCN(Cc1cnn(C)c1)C2 | -4.54 | 10.4 | 1.37 | 20 | 0.0983 | -6.9 | 11.8 | 10.6 | 3.23 | 8.64 | -2.53
CCC(=O)N1CCc2[nH]cnc2C12CCN(C(=O)CCS(C)(=O)=O)CC2 | 1.36 | 6.94 | -9.27 | 3.42 | 4.37 | 23.4 | 19.1 | 22.1 | 5.26 | 7.69 | -2.55
c1cnn(CC2CN(c3ncnc4ccsc34)CCO2)c1 (stereo not given) | -5.02 | 2.7 | 14.2 | -3.02 | -4.69 | 0.833 | 19.5 | 69.8 | 4.95 | 11 | 0.323
COc1ccccc1N1CCC(CNCc2cccc(O)c2)C1 (stereo not given) | -2.9 | -5.41 | 15.1 | 11 | 1.6 | -4.81 | 4.14 | 20.2 | 0.493 | 6.17 | -6.34
Cc1ccc(NC(=O)NC(C)c2nc[nH]n2)s1 (stereo not given) | -7.16 | 5.41 | 1.69 | 19.6 | -0.293 | 2.23 | 9.7 | -8.4 | 6.45 | 13.6 | -2.14
Cn1ncc2c1CCCC2NCc1cnc(-c2ccccc2)nc1 (stereo not given) | -8.3 | 13.5 | -13.8 | 24.2 | 4.62 | -7.21 | 1.44 | 22.4 | 2.46 | 18.5 | -12.3
O=C(c1cccn1Cc1cccs1)N1CCN(C2CC2)CC1 | -4.51 | 0 | 3.71 | 11 | 8.05 | 0 | 11.3 | -0.305 | 6.8 | 14.6 | -8.6
COCC1CCN(C(=O)c2cccc(S(=O)(=O)NCC3(C)COC3)c2)C1 (stereo not given) | -8.36 | 5.41 | 0.667 | 24.4 | 1.07 | 3.23 | 1.63 | 9.82 | 6.45 | 13.6 | -4.61
O=C1OC2(CCN(C3CCCOC3)CC2)CN1CCc1ccccc1 (stereo not given) | -0.187 | 7.79 | -6.88 | 5.02 | -3.64 | -11 | 14 | 15.6 | 3.23 | 6.17 | 0.643
CCCc1nc(CN2CCOC(CNc3cccnn3)C2)cs1 (stereo not given) | -3.31 | 2.7 | -3.87 | 5.09 | -0.849 | -5.61 | 10.3 | 7.16 | 14.3 | 30.9 | -7.47
COc1ccc(OC)c(C(O)CN2CC(n3cccn3)C2)c1 (stereo not given) | -3.82 | -10.5 | 2.67 | 6.6 | 9.02 | 4.98 | 9.52 | -12.8 | 6.37 | 9.76 | -8.21
Cc1nccn1C1CCCN(C(=O)c2ccc(N(C)C)nc2)C1 (stereo not given) | -4.63 | 7.89 | -3.59 | 3.06 | 6.26 | -1.08 | 7.36 | 7.13 | 7.39 | 18.5 | -0.744
